Source: PubChem BioAssay AID463173 (ICCB-Longwood Screening Facility, Harvard Medical School, 2010)
Out of some 52,000 compounds screened, about 4,300 (8.3%) were called active. The full list was thinned out, with actives kept by preference. Unmarked numbers belong to inactive results. No stated cut-off is given here; in the data, active means survival mostly below about 52% (no sharp cut-off); inactive means mostly above about 56%.

Test system: DeltatarO mutant
Test: growth inhibition of S. aureus wild type versus tarO mutant, primary screen, teichoic acid synthesis inhibitors, RN4220, OD600 (AID 463173)
Conditions: OD600, 18 h, hits give low values, screened at 18.75 µg/mL (by protocol)

Going from `CCOc1ccc(CCNCc2c(C(=O)O)c(C)n(Cc3ccccc3F)c2C)cc1` to `CCCC(=O)NCCc1nc2ccccc2n1Cc1c(F)cccc1Cl`, the survival falls from 82% to 69%.

First: CC(C)(C)n1nnnc1CN1CCC(NC(=O)Nc2ccc(F)cc2)CC1
Second: COCCNC(=O)C1CCN(Cc2cc3ccccc3n2Cc2ccc(C)cc2)CC1
The survival of the first is higher: 102% for the first, 99% for the second.

Going from `CCOC(=O)c1ccc(NS(=O)(=O)c2ccc3c(c2)n(C)c(=O)n3C)cc1` to `COC(=O)c1ccc(NS(=O)(=O)c2ccc3c(c2)n(C)c(=O)c(=O)n3C)cc1`, the survival falls from 96% to 79%.

Going from `Fc1ccc(-n2ncc3c(Nc4cccc(Cl)c4)ncnc32)cc1` to `O=C(NCc1cccnc1)c1nn(-c2ccc(F)cc2)nc1CO`, the survival rises from 67% to 111%.

First: COc1cccc2c1cc1c(=O)n(CC(=O)N3CCN(c4ccc(F)cc4)CC3)nc(C)n12
Second: COCCNC(=O)Cn1nc(N2CCN(c3ccccc3OC)CC2)ccc1=O
The survival of the first is lower: 87% for the first, 94% for the second.

First: COc1cccc(NC(=O)CN2C=NS(=O)(=O)c3ccccc32)c1
Second: COc1ccc(NC(=O)CSc2cc(-c3ccccc3)nc(C)n2)cc1
The survival of the first is higher: 122% for the first, 94% for the second.

Going from `O=C(CCCCn1c(=O)c2ccccc2n(Cc2ccc(F)cc2Cl)c1=O)NCCc1ccc(Cl)cc1` to `COc1ccc(NC(=O)CCn2nc(-c3ccc(Cl)cc3)c3ccccc3c2=O)cc1`, the survival rises from 72% to 76%.

First: O=C(c1ccc(Cl)cc1)N1CCCCC1CCN1CCOCC1 (stereo not drawn)
Second: Cc1ccc(NC(=O)CSc2nc(=O)n(CCN3CCOCC3)c3c2CCC3)c(C)c1
The survival of the first is higher: 104% for the first, 73% for the second.

Going from `Cc1nc2c(C(=O)NC(C)c3ccccc3)cnn2c(C)c1Cc1ccccc1` (stereo not drawn) to `Cc1nc(SCC(=O)Nc2ccccc2C)cc(-c2ccccc2)n1`, the survival falls from 72% to 53%.

First: Cn1nc(-c2ccc(C(=O)Nc3cccc(C(F)(F)F)c3)cc2)c2ccccc2c1=O
Second: O=C(Cn1nc(Cc2cccnc2)c2ccccc2c1=O)Nc1cccc(C(F)(F)F)c1
The survival of the first is higher: 57% for the first, 54% for the second.

Compared with `CNC(=O)Cn1nc(-c2ccc(Cl)cc2)c2ccccc2c1=O`, `CC(C)CC(C(=O)NCc1ccc(F)cc1)N1Cc2ccccc2C1=O` (stereo not drawn) is higher in survival: 52% for the first, 88% for the second.

First: Oc1c(C(c2ccc(Cl)cc2Cl)N2CCCC2)sc2nc(-c3ccco3)nn12 (stereo not drawn)
Second: Cc1cccc(C(=O)OCc2cc(=O)n3nc(C4CCCCC4)sc3n2)c1
The survival of the first is lower: 68% for the first, 78% for the second.

Going from `CNC(=S)NC1CC2CCCC(C1)N2Cc1ccco1` (stereo not drawn) to `Cc1ccc(-c2nnc(NC3CCCC3)s2)cc1`, the survival falls from 80% to 76%.

Compared with `O=C(c1ccccc1)N1CCC(O)(c2cccnc2)CC1`, `CC(=O)N1CCCC1c1nc2ccccc2n1Cc1ccccc1C` (stereo not drawn) is lower in survival: 70% for the first, 69% for the second.

Going from `COC(=O)c1ccccc1NC(=O)CSc1cc(-c2ccccc2)nc(C)n1` to `Cc1nc(SCC(=O)Nc2ccc(C)c(Cl)c2)cc(-c2ccccc2)n1`, the survival falls from 71% to 46%.

Going from `CCOc1ccc(NC(=O)CCS(=O)(=O)c2cc3c4c(c2)CCN4C(=O)CC3)cc1` to `CCOc1cc2c(cc1OCC)C(CC(=O)O)N(C(=O)Nc1ccc(Br)c(C)c1)CC2` (stereo not drawn), the survival rises from 74% to 81%.

Compared with `Cc1cc(C)c(C#N)c(NC2CCCCC2)n1`, `CC(=O)N1CCCC1c1nc2ccccc2n1Cc1cccc(C)c1` (stereo not drawn) is lower in survival: 87% for the first, 72% for the second.

Going from `Cc1ccc(C(=O)Nc2c(C(=O)Nc3ccc(C)c(C)c3)sc3nc(C)cc(C)c23)cc1` to `CCc1ccc2occ(CC(=O)Nc3c(C(=O)Nc4ccc(OC)cc4)oc4ccccc34)c2c1`, the survival rises from 54% to 84%.

Compared with `Cc1cc(C)cc(-n2c(C)cc(C(=O)C(=O)Nc3ccccc3F)c2C)c1`, `CCOc1cc2c(cc1OCC)C(CC(=O)OC)N(C(=O)Nc1cc(C)cc(C)c1)CC2` (stereo not drawn) is lower in survival: 99% for the first, 83% for the second.

`COc1ccc(C2=CC(c3cccc(C)c3)n3nnnc3N2)cc1` (stereo not drawn) and `COc1ccc(C2C=C(c3ccc(Br)cc3)Nc3nnnn32)c(OC)c1` (stereo not drawn) are the same in survival: 84% for the first, 84% for the second.

Compared with `Fc1ccc(Br)cc1C1C=C(c2ccc(Br)cc2)Nc2nnnn21` (stereo not drawn), `CN(C)c1ccc(C2C=C(c3ccccc3)Nc3nnnn32)cc1` (stereo not drawn) is lower in survival: 91% for the first, 52% for the second.

Going from `CCOc1ccc(NC(=O)c2cnn3c2NC(c2cccc(OC)c2)=CC3c2ccccc2)cc1` (stereo not drawn) to `COc1cccc(C2C=C(c3ccc(C)c(C)c3)Nc3nnnn32)c1OC` (stereo not drawn), the survival rises from 49% to 72%.

First: Cc1ccc(C)c(N2CCN(S(=O)(=O)c3ccc4c(c3)n(C)c(=O)c(=O)n4C)CC2)c1
Second: Cc1cccc(CNC(=O)Cn2c(-c3cccs3)cc3ccccc32)c1
The survival of the first is lower: 76% for the first, 116% for the second.

Going from `Cc1ccccc1Cn1cnc2ccccc21` to `OCc1nc2ccccc2n1Cc1ccccc1Cl`, the survival falls from 77% to 74%.

Compared with `OCc1nc2ccccc2n1Cc1c(F)cccc1Cl`, `O=C(NCc1nc2ccccc2n1Cc1ccccc1Cl)c1ccccc1` is lower in survival: 99% for the first, 97% for the second.

In the case of `Cc1ccc(NC(=O)Cn2nc(-c3ccc(Cl)cc3)c3ccccc3c2=O)cc1`, the survival is reported as 38% (active).
In the case of `O=C(Cn1nc(-c2ccc(Cl)cc2)c2ccccc2c1=O)Nc1cccc(C(F)(F)F)c1`, the survival is reported as 34% (active).
With `CCOC(=O)c1ccc(NC(=O)CSc2cc(-c3ccccc3)nc(C)n2)cc1` the survival was 40% (active).
`Cc1nc(SCC(=O)Nc2ccccc2Cl)cc(-c2ccccc2)n1` was tested, and the survival was 56% (active).
For `N#CSc1cnc(NC2CCCCC2)s1`, the survival was 1% (active).
For `COc1cccc(C2=CC(c3cc(Br)ccc3F)n3nnnc3N2)c1` (stereo not drawn), the survival was -2% (active).
With `CCOc1ccc(C2C=C(c3cccc(OC)c3)Nc3nnnn32)cc1` (stereo not drawn) the survival was 45% (active).
`Cc1cccc(C2C=C(c3ccc(C)c(C)c3)Nc3nnnn32)c1` (stereo not drawn) was tested, and the survival was 6% (active).
For `CCOC(=O)CC1c2cc(OCC)c(OCC)cc2CCN1C(=O)Nc1cccc(Cl)c1` (stereo not drawn), the survival was 41% (active).
`Clc1ccccc1Cn1c(-c2cccs2)nc2ccccc21` was tested, and the survival was 11% (active).
For `Cc1cccc(Cn2c(-c3cccs3)nc3ccccc32)c1`, the survival was 2% (active).
In the case of `Fc1cccc(Cl)c1Cn1c(-c2cccs2)nc2ccccc21`, the survival is reported as 21% (active).
With `Cc1ccccc1Cn1c(-c2cccs2)nc2ccccc21` the survival was 19% (active).
